Common to all, as to format: functional
For test [1], the target named is Solute carrier family 2, facilitated glucose transporter member 1 (Homo sapiens) (UniProt P11166). As to the kind of experiment: ST_JUDE_LEISH: Cytotoxicity at 2uM final concentration against transgenic Leishmania Mexicana promastigotes LmGLUT1 that are glucose transport deficient and complemented with the human glucose transporter GLUT1. Activity is measured by DNA content using SYBR green in vitro.

Test [2] has as its target Hexose transporter 1 (Plasmodium falciparum) (UniProt O97467). As to the kind of experiment: ST_JUDE_LEISH: Cytotoxicity at 2uM final concentration against transgenic Leishmania Mexicana promastigotes LmPfHT that are glucose transport deficient and complemented with the Plasmodium falciparum hexose transporter. Activity is measured by DNA content using SYBR green in vitro.

In test [3] the target is Glucose transporter (Leishmania mexicana) (UniProt O61059). Description: ST_JUDE_LEISH: Cytotoxicity at 2uM final concentration against transgenic Leishmania Mexicana promastigotes LmGT2 that are glucose transport deficient and complemented with the L. Mexicana glucose transporter 2. Activity is measured by DNA content using SYBR green in vitro.

Broadly, the inhibition is the drop in the measured response relative to a control, in per cent.

Structures are written as SMILES.

Chain of Solute carrier family 2, facilitated glucose transporter member 1 (Homo sapiens) (P11166 whole entry): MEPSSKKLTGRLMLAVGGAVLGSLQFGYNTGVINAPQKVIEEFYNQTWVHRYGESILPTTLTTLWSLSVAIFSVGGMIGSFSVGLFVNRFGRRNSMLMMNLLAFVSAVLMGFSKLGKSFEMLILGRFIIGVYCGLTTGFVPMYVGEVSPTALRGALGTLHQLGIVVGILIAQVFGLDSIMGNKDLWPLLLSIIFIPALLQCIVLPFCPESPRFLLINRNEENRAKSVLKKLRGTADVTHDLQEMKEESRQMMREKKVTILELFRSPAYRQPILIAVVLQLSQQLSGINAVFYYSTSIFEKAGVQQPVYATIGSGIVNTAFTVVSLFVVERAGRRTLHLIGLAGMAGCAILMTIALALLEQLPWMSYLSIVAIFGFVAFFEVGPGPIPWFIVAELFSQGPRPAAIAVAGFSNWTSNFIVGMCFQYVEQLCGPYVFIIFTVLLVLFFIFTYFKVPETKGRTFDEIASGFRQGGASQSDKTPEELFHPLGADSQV

On to `CCCC[C@H](NC(=O)O[C@H](COc1ccc(OCc2ccccc2)cc1)C(C)(C)C)C(=O)C(=O)Nc1cc[nH]n1`, for which the inhibition in test [1] was found to be 3.68%; in test [2] it was 3.22%; in test [3], 1.64%.
With `COc1ccc2nccc([C@@H](O)CN3CCC(NCc4ccc5c(c4)oc(=S)n5C)CC3)c2c1`, the inhibition was 2.25% in test [1], 5.5% in test [2] and 1.46% in test [3].
In the case of `CN(C)CC(O)C(c1ccccc1)c1ccc(Cl)cc1` (stereo unspecified), the inhibition in test [1] turned out to be 5.17%; in test [2], 1.04%; in test [3] it was 0.76%.
As to `c1ccc(Oc2ccc(Nc3ccnc(Nc4ccc5cn[nH]c5c4)n3)cc2)cc1`, the values for the inhibition in test [1], in test [2] and in test [3] were 3.91%, 3.81% and 1.54%, respectively.
Regarding `COc1ccc(NC(=O)/C=C/c2ccccc2Cl)cc1OCCN1CCN(c2ccncc2)CC1`, the inhibition is 1.29% in test [1], -0.96% in test [2] and -1.49% in test [3].
Consider `CCCNc1ccc(-c2cc(C(N)=O)c3[nH]cc(C4CCN(S(=O)(=O)CC)CC4)c3c2)cn1`, for which the inhibition in test [1] was 3.86%; in test [2] it was 6.54%; in test [3] it was 3.64%.
As for `Cc1cc(C(=O)Nc2ccc3c(c2)CCN3C2CCN(Cc3csc4ccccc34)C2)no1` (stereo unspecified), the inhibition in test [1] is 0.87%; in test [2], -2.02%; in test [3], 1.87%.
Taken in the same sequence, the figures for `CCC(CC)n1c(C)cc2c3c(N)nc(N)nc3ccc21` were 89.4%, 90% and 70.8%.
Taken in the same sequence, the figures for `CCOC(=O)c1c(CSc2ccccc2)oc2cc(CN(C)C)c(O)c(Cl)c12` were 1.18%, 0.44% and -0.41%.
Turning to `NCc1ccc(-c2ccc3c(N)nccc3c2)cc1`, the inhibition in test [1] was -3.43%; in test [2], 0.57%; in test [3], 0.41%.
Taken in the same sequence, the figures for `CC(C)C[C@@H](NC(=O)OC(C)(C)C)C(=O)Nc1ccc(Cc2ccc(NC(=O)[C@@H](CC(C)C)NC(=O)OC(C)(C)C)cc2)cc1` were 3.6%, 3.72% and 0.63%.
For `COc1ccc2nccc([C@@H](O)CN3CCC(NCc4cc5ccccn5n4)CC3)c2c1`, the inhibition in test [1] turned out to be 4.35%; in test [2] it was 4.49%; in test [3], 4.75%.
Take `COc1cc(CNCCCNc2cc(=O)c3ccccc3[nH]2)c2c(c1)C(C)CN2C(=O)OC(C)(C)C` (stereo unspecified): the figures for the inhibition in test [1], in test [2] and in test [3] were 9.27%, 10.7% and 4.19%, respectively.
For the compound `CCN(CCCN1CCCCC1)c1cc(C)nc(Nc2cc(C(F)(F)F)ccc2C)n1`, the figures for the inhibition in test [1], in test [2] and in test [3] were -1.35%, 0.37% and 0%, respectively.
In the case of `Cc1cc(NCCC(=O)Nc2ccccc2)nc(NCCc2cccnc2)n1`, the inhibition was found to be 0.51% in test [1], 2.33% in test [2] and 1.5% in test [3].
`COc1cccc(Nc2nc(N)c3ccccc3n2)c1`: the figures for the inhibition in test [1], in test [2] and in test [3] were 22.4%, 18.8% and 7.62%, respectively.
As to `CCCC(C)Nc1nc(C)cc(N[C@@H](Cc2ccccc2)C(=O)Nc2ccc(OC)cc2)n1` (stereo partly specified), the results for the inhibition in test [1], in test [2] and in test [3] were 4.27%, 5.6% and 0.54%, respectively.
As for `CC(C)N1CCN(c2ccc(OCCCCN3CCN(c4cccc(Cl)c4Cl)CC3)c(C(F)(F)F)c2)CC1`, the results for the inhibition in test [1], in test [2] and in test [3] were -0.92%, -1.01% and 0.98%, respectively.
`O=c1cc(NCCCNCc2scc(I)c2I)[nH]c2ccccc12`: the inhibition in test [1] was found to be 4.34%; in test [2], 5.49%; in test [3] it was 4%.
The like results for `COc1cccc(CN2CCCC(OC(c3ccccc3)c3ccccc3)C2)c1O` (stereo unspecified) were, in that order, 1%, -1.82% and 0.05%.
Regarding `Cc1ccc2nc3sc(C(=O)NCCCN4CCC(N5CCCCC5)CC4)cc3cc2c1`, the figures for the inhibition in test [1], in test [2] and in test [3] were -0.92%, 3.13% and 3.19%, respectively.
Consider `O=C1CCCN1CCCNCc1ccc(-c2ccc(-c3nc4cc(F)ccc4[nH]3)s2)cc1`, for which the inhibition in test [1] was determined as 2.19%; in test [2] it was 1.67%; in test [3], 6.85%.
Turning to `COc1ccccc1N1CCN(CCCCNC(=O)c2ccc(NC(=O)c3cc(Cl)cc(Cl)c3)cc2)CC1`, the inhibition in test [1] came to 2.07%; in test [2], 3.24%; in test [3], 2.92%.
For the compound `O=C(Nc1cccc(CN2CCN(C(=O)c3cccc(F)c3)CC2)c1)c1cccs1`, the inhibition is 0.66% in test [1], 1.04% in test [2] and -0.67% in test [3].
For `CCOc1ccc(S(=O)(=O)N(C)c2ccc(OCC(=O)Nc3nccs3)cc2)cc1`, the figures for the inhibition in test [1], in test [2] and in test [3] were 5.83%, 0.61% and 1.43%, respectively.
The like results for `O=C(Nc1ccc(C(=O)Nc2cccc(C3=NCCN3)c2)cc1)Nc1ccc(C2=NCCN2)cc1` were, in that order, -1.17%, 0.34% and -0.6%.
Take `CCCCNC(=O)[C@@H](NC(=O)c1ccc(O)c(-c2ccc(Cl)c(Cl)c2)c1)C(C)C`: the inhibition in test [1] came out at 4.49%; in test [2], 4.37%; in test [3], 3.47%.
Regarding `CCCCCCCc1ccc(-c2c(C)[nH]c(C)c(Cl)c2=O)cn1`, the inhibition in test [1] came to 0.84%; in test [2], 1.55%; in test [3], 0.07%.
As to `CN(C)CCCOc1cccc(CCNCc2cccc(Oc3ccc(Cl)cc3)c2)c1`, the inhibition in test [1] stood at 2.64%; in test [2], 2.34%; in test [3], 0%.
With `O=C(NCCCCN1CCC(c2ccc3c(c2OCc2ccccn2)CCCC3)CC1)c1ccc(NC(=O)c2ccc(Cl)cc2)cc1`, the inhibition in test [1] was 2.21%; in test [2], 0.31%; in test [3] it was 2.55%.
Take `O=C1Nc2cccc3c2C1(CCCCCN1CCC(c2c[nH]c4ccncc24)CC1)CCC3` (stereo unspecified): the inhibition in test [1] was 1%; in test [2], 2.45%; in test [3] it was -0.95%.
Turning to `COc1cc2nc(N3CCC(c4ccccc4)CC3)nc(NCc3ccc(=O)[nH]c3)c2cc1OC`, the inhibition in test [1] amounted to 1.44%; in test [2], 1.5%; in test [3], 1.6%.
As for `CCCCCNc1nc(Nc2ccccc2C)nc2ccccc12`, the inhibition in test [1] was 29.1%; in test [2] it was 22.7%; in test [3] it was 11%.
As for `CN(CC(=O)Nc1ccc(F)c(F)c1F)c1ncnc2sc(-c3ccccc3)cc12`, the inhibition in test [1] turned out to be 3.92%; in test [2] it was 4.09%; in test [3], 2.74%.
`O=S(=O)(NCCN1CCCC1)c1ccc(-c2ccc(CNCc3ccc(F)cc3)cc2)cc1`: the inhibition in test [1] came out at 7.2%; in test [2], 6.71%; in test [3], 4.15%.
The like results for `Cc1ccccc1C1CCN(C2CCC(NC(=O)c3ccc(-c4cccs4)s3)CC2)CC1` (stereo unspecified) were, in that order, 2.14%, 1.24% and 1.93%.
The like results for `COc1ccccc1CNC(=O)CCn1c(=O)[nH]c2ccsc2c1=O` were, in that order, 2.58%, 3.17% and 1.36%.

These data come from ChEMBL document CHEMBL3433997, “St. Jude Leishmania screening dataset” (2016).
